Experimental findings from PubChem BioAssay AID602474 (National Center for Advancing Translational Sciences (NCATS), 2012) are described below.

Records with an inconclusive call do not appear. Calls of active or inactive are those of the source. Calls come from the whole dose curve; as a rule, active = well fitted inhibition curve with a large enough effect; inconclusive = small, poorly fitted or top-dose-only effect; inactive = no such curve, though single readings can be large or run the other way.

Luciferin 4-monooxygenase (Photinus pyralis), sequence (P08659 whole entry, looked up): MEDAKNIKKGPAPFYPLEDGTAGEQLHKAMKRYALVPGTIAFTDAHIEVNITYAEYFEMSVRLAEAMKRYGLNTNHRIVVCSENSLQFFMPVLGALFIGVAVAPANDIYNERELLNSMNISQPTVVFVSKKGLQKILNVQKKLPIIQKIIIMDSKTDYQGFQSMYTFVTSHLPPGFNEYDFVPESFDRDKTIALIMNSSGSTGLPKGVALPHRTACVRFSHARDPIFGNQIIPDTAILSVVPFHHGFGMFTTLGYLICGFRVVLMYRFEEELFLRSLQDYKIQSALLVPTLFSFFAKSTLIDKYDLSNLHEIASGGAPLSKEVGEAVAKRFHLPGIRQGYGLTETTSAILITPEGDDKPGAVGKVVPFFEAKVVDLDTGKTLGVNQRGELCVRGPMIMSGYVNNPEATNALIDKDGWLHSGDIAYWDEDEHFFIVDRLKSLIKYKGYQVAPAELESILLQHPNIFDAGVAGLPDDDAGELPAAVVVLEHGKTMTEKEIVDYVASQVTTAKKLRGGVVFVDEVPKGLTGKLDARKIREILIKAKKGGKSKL

The assay concerns the target Luciferin 4-monooxygenase (Photinus pyralis) (UniProt P08659). The assay can be described thus: FLuc inhibitory activity for the follow-up compounds in a biochemical assay with a commercial detection reagent - BriteliteTM Plus (PerkinElmer). To be noted: purified FLuc, Britelite Plus luminescence; series mostly up to 38.3 µM. The source says:
NCGC Assay Overview: Firefly (Photinus pyralis) luciferase is one of the most commonly used transcriptional reporters. It is considered one of the more dynamically responsive reporters - that is, responsive to changes in reporter transcription - as it requires no post-translational modifications and is enzymatically active directly after protein synthesis (Wood, 1998). With no endogenous expression in mammalian cells and without the requirement of external excitation, it offers very little background signal, thus generally providing excellent signal to background for most assays. Previous profiling work to determine the prevalence of compounds that affect FLuc enzymatic activity (PubChem AID 411) identified that ~3% of the MLSMR library (then at ~72K) inhibited FLuc (Auld et al., 2008). […] Of the compounds identified in this profile that inhibited FLuc, 151 compounds were selected for further analysis, in an effort to better understand their mode of inhibiting FLuc. The assay described here was to determine the activity of the compounds in a FLuc assay that used a commercial formulation of detection reagent (BriteliteTM Plus; PerkinElmer).
NCGC Assay Protocol Summary: Reagents: Britelite Plus detection reagent; 50mM Tris acetate, pH 7.5; 10nM P. pyralis luciferase (Sigma #L9506) Control compounds used were two known firefly luciferase inhibitors (3-(5-(3-chlorophenyl)-1,2,4-oxadiazol-3-yl)benzoic acid and 5-(2-fluorophenyl)-3-phenyl-1,2,4-oxadiazole), and DMSO. Assay Summary: Three microliters of buffer containing firefly luciferase (final concentrations: 50mM Tris acetate, 10nM P. pyralis luciferase) are dispensed into each well of a Greiner white, solid-bottom 1536-well format plate using a flying reagent dispenser (FRD). These assay plates were then treated with 23nL of compound or DMSO using a Kalypsys pin tool, which allows for delivery of a 12-point intraplate titration of each compound to the assay plate (quantitative HTS), with final compound concentrations ranging from approximately ~38uM to 0.2nM. Three microliters of 2X Britelite Plus detection reagent was then delivered by FRD to each well. Luciferase activity was then measured using a ViewLux CCD imager (PerkinElmer), with an average exposure time of 2-30 seconds (2X binning, medium/high gain).
On to `COc1ccc(NS(=O)(=O)c2cccc(C(=O)Nc3ccccc3C(=O)O)c2)cc1`, for which the Potency result is “inactive”. Next, `Nc1ccc2nc(-c3ccccc3)sc2c1`: 0.634 µM (active); `O=C(Nc1ccccc1C(=O)O)c1ccc(NC(=O)C2CC2)cc1`: 4.49 µM (active).

With `COc1ccc(-c2nc3ccccc3s2)cc1NC(=O)c1ccc(F)cc1`, the Potency result is “inactive”. Next, `Cc1ccc(C(=O)Nc2cccc(C(=O)O)c2)cc1`: 2 µM (active); `Cn1c(N/N=C/c2cc3ccccc3nc2Cl)nc2ccccc21`: 12.6 µM (active); `Nc1ccccc1C(=O)Nc1cccc(C(=O)O)c1`: 12.6 µM (active).

As to `COc1ccc(Br)cc1C(=O)Nc1ccc(C(=O)O)cc1`, the Potency entry was “inactive”.

As to `C/C(=N\NC(=O)c1ccccc1NC(=O)c1ccc(Cl)cc1)c1ccncc1`, the Potency is 0.0159 µM (active). Next, `O=C(Nc1ccccc1C(=O)O)c1cc(S(=O)(=O)Nc2ccccc2)ccc1Cl`: “inactive”. Next, `CCOc1ccc2nc(NC(=O)c3ccccc3)sc2c1`: 2.52 µM (active); `Nc1ccc(-c2nc3cc(N)ccc3s2)cc1`: 4 µM (active). As to `Cc1ccc2sc(-c3ccc(NC(=O)c4cc(-n5cnnc5)ccc4Cl)cc3)nc2c1`, the Potency result was “inactive”. Next, `COc1ccc2nc(NC(=O)c3nc(S(=O)(=O)Cc4ccc(C)cc4)ncc3Cl)sc2c1`: “inactive”.

Regarding `O=C(Nc1ccccc1-c1nc2ccccc2s1)c1cccnc1`, the Potency result was “inactive”.

For `COc1ccc2nc(NC(=O)C3CCN(S(=O)(=O)c4cccnc4)CC3)sc2c1`, the Potency result is “inactive”. Turning to `CC(C)C(=O)Nc1cccc(C(=O)Nc2ccccc2C(=O)O)c1`, the Potency was 17.9 µM (active). Regarding `CC(C)(C)C(=O)Nc1ccc(-c2nc3ccccc3s2)cc1`, the Potency is 0.0179 µM (active). Next, `CCc1noc(C)c1C(=O)Nc1nc2ccc(OC)cc2s1`: 0.0504 µM (active); `O=C(Nc1ccccc1C(=O)O)c1cccc(NC(=O)c2ccccc2Br)c1`: “inactive”; `Nc1cccc(-c2nc3ccc(N)cc3s2)c1`: 0.798 µM (active).

In the case of `COc1ccc2nc(NC(=O)c3ccc(NS(=O)(=O)c4cccs4)cc3)sc2c1`, the Potency entry is “inactive”.

`COc1cccc(-c2nc3ccccc3s2)c1`: the Potency is 5.65 µM (active).

With `COc1ccc2nc(NC(=O)c3ccc([N+](=O)[O-])o3)sc2c1`, the Potency was 3.56 µM (active). As to `Cc1ccc2sc(-c3ccc(N)cc3)nc2c1`, the Potency was 0.798 µM (active). Next, `O=C(O)c1ccc(NC(=O)c2cccc(C(=O)Nc3ccc(C(=O)O)cc3)c2)cc1`: “inactive”. Next, `Cc1ccc(C(=O)Nc2cccc(C(=O)O)c2)cc1S(=O)(=O)N1CCCCC1`: 2.83 µM (active); `CCOc1ccc2nc(NC(=O)c3cc([N+](=O)[O-])ccc3N3CCOCC3)sc2c1`: “inactive”; `O=C(Nc1ccccc1C(=O)O)c1cc(S(=O)(=O)Nc2cccc(F)c2)ccc1Cl`: “inactive”.

As for `O=C(Cc1ccccc1)Nc1ccccc1C(=O)Nc1ccc(C(=O)O)cc1`, the Potency entry is “inactive”. Next, `COc1c(C)cccc1C(=O)Nc1ccc(-c2nc3ccccc3s2)c(Cl)c1`: 7.11 µM (active); `CC(C)c1ccc(C(=O)Nc2ccc(-c3nc4ccccc4s3)c(Cl)c2)cc1`: “inactive”; `Cc1ccc(C(=O)Nc2ccccc2C(=O)O)cc1S(=O)(=O)N1CCCCCC1`: 8.95 µM (active). For `COc1ccc(-c2nc3ccccc3s2)cc1O`, the Potency was 0.711 µM (active). Next, `O=C(Nc1c(Cl)cc(Cl)cc1-c1nc2ccccc2s1)c1ccc(Br)o1`: 17.9 µM (active).
